Our source for the Percent Effect values is ChEMBL document CHEMBL3988442, “University of Dundee, Small-Polar-MMV Screening Library” (2021).

What all share (design): scale not given: direction of the effect not stated beside the values
Experiment [1] has as its target Protein translocase subunit SecA (Escherichia coli (strain K12)) (UniProt P10408). Kind of experiment: Assay to Identify E. coli SecA ATPase Inhibitors. Particulars: 30 µM. The class given is functional.
Experiment [2] concerns the target T1, Ubiquitin-activating enzyme e1, putative (Leishmania donovani (strain BPK282A1)) (UniProt E9BSI1).
T1 sequence (whole entry): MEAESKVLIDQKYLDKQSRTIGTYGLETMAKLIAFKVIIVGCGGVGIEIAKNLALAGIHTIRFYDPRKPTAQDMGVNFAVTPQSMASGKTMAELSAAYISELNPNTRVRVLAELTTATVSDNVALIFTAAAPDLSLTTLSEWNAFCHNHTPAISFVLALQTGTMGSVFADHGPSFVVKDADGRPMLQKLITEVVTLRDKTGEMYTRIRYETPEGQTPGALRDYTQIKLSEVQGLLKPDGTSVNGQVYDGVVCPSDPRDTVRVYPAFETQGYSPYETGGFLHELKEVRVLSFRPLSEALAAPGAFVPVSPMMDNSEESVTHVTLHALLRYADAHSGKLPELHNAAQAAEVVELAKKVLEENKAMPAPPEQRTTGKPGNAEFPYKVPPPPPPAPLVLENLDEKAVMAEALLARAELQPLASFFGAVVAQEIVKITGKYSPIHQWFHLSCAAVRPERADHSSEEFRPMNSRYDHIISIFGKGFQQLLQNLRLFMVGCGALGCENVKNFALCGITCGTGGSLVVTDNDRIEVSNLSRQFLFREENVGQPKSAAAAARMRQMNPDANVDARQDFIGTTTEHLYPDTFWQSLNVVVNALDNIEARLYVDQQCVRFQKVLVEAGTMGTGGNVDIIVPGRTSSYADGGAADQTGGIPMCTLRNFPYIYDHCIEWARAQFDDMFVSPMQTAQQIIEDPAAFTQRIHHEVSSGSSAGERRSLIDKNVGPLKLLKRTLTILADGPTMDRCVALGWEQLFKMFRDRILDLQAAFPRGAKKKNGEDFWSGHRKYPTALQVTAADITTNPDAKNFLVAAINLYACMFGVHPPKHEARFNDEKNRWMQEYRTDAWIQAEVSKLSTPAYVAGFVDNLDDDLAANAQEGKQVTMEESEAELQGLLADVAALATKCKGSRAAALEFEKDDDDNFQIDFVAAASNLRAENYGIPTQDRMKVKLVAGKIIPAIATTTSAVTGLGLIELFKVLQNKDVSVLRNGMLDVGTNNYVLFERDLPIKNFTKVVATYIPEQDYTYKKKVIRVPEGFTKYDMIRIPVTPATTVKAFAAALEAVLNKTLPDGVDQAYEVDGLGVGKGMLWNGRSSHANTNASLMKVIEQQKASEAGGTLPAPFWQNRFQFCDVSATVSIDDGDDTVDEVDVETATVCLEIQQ
Kind of experiment: Leishmania donovani Ubiquitin Activating Enzyme (LdE1). Particulars: 30 µM. Format: functional.

Experiment [3] has as its target Sialic acid-binding Ig-like lectin 9 (Homo sapiens) (UniProt Q9Y336). The experiment in a line: Hs-Siglec9 ALPHAscreen SOP 20170721. Conditions: 10 µM.
A further experiment relates to Trypanosoma cruzi. Kind of experiment: Trypanosoma cruzi phosphomannomutase and mannose-1-phosphate guanylyltransferase assay. The class given is functional. Conditions: 10 µM.
For experiment [4], the target named is T2, Arginase-2, mitochondrial (Homo sapiens) (UniProt P78540).
T2 sequence (whole entry): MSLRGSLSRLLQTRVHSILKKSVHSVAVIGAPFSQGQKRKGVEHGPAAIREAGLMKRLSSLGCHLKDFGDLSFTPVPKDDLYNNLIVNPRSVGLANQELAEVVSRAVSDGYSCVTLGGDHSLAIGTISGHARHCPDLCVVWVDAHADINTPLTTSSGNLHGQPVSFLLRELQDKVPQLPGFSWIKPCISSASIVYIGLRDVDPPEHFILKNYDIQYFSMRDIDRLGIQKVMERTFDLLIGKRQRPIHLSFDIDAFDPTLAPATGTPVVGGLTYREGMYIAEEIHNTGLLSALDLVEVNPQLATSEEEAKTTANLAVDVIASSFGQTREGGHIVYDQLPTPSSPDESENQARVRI
The experiment in a line: in vitro enzyme assay to detect the production of urea directly proportional to the activity of Arginase II. Note: in the data most compounds retested in dose-response had high values. Particulars: 33.3 µM. The class given is functional.

Experiment [5] has as its target T3, Proteasome subunit beta (Trypanosoma cruzi) (UniProt O96673).
T3 sequence (whole entry): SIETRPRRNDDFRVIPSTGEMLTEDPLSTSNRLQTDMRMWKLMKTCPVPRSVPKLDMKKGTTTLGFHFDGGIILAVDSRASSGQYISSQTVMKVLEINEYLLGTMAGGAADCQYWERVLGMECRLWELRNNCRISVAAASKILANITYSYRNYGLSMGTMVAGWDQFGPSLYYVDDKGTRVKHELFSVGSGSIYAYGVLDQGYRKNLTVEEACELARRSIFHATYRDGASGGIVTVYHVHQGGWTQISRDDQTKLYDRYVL
The experiment in a line: Trypanosoma cruzi proteasome chymotrypsin-like activity (TcProtChymo) assay. Note: in the data most compounds retested in dose-response had high values. Format: functional. Particulars: 9.37 µM.

The species entered for another experiment is Homo sapiens. Kind of experiment: To identify inhibition of the IFN signalling (Jak-Stat) pathway via expression of an eGFP reporter gene under the control of an IFN-stimulated response element (ISRE) containing MxA promoter. Format: functional. Particulars: 30 µM.
The target in experiment [6] is T4, Tyrosyl-tRNA synthetase, putative (Trypanosoma cruzi (strain CL Brener)) (UniProt Q4DSP6).
T4 sequence (whole entry): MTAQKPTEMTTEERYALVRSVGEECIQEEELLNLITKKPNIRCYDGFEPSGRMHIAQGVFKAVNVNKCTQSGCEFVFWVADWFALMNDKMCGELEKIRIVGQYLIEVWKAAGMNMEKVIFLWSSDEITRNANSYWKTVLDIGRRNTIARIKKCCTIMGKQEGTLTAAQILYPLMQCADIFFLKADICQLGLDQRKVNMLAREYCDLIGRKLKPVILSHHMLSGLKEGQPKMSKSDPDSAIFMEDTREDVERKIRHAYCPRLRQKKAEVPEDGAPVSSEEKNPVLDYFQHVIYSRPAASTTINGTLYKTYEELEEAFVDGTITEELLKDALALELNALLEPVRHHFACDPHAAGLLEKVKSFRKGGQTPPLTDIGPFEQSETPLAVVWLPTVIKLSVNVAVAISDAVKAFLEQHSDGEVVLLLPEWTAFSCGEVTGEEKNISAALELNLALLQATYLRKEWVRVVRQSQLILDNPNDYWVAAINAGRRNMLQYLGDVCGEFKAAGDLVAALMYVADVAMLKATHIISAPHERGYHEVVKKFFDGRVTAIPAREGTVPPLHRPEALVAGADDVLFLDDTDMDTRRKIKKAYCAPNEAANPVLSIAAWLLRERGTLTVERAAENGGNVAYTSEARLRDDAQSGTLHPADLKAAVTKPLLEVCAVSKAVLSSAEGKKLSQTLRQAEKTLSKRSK
The experiment in a line: Trypanosoma cruzi tyrosyl tRNA synthetase (TcYRS) _High Tyrosine SOP. Note: in the data most compounds retested in dose-response had high values. Format: functional. Conditions: 30 µM.

The target in experiment [7] is T4, Tyrosyl-tRNA synthetase, putative (Trypanosoma cruzi (strain CL Brener)). The experiment in a line: Trypanosoma cruzi tyrosyl tRNA synthetase (TcYRS) SOP. Conditions: 30 µM. Format: functional.
The target in experiment [8] is Chromo domain-containing protein 1 (Saccharomyces cerevisiae (strain ATCC 204508 / S288c) (Baker's yeast)) (UniProt P32657). The experiment in a line: ScCHD-1 Enzyme Inhibition Assay. Note: in the data most compounds retested in dose-response had high values. The class given is functional. Conditions: 30 µM.

For some assays here: Measured potencies and affinities stand elsewhere.

Chain of Protein translocase subunit SecA (Escherichia coli (strain K12)) (P10408 whole entry): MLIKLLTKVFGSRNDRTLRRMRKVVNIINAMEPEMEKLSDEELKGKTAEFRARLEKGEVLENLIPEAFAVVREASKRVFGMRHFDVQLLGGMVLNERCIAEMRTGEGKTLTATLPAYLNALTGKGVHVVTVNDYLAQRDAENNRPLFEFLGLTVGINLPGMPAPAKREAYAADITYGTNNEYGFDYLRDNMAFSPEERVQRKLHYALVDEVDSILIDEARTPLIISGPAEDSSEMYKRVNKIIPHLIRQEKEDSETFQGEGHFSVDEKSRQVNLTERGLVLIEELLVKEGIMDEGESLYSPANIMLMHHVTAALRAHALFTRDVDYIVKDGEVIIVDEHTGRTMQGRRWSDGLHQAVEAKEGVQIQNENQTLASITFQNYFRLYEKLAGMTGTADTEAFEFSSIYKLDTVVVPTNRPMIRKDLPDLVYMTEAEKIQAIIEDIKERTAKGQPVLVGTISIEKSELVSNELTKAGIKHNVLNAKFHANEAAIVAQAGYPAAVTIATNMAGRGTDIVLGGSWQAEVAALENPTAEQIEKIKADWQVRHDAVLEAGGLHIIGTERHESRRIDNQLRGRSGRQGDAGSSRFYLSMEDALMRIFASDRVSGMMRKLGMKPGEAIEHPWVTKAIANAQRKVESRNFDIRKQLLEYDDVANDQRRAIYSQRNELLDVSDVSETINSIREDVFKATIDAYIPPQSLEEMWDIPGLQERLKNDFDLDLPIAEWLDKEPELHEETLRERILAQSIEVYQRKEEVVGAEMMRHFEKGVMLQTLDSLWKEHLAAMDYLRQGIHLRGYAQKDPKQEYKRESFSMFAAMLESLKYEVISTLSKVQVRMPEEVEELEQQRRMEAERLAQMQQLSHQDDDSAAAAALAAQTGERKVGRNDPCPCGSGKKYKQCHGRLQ
Chain of Sialic acid-binding Ig-like lectin 9 (Homo sapiens) (Q9Y336 whole entry): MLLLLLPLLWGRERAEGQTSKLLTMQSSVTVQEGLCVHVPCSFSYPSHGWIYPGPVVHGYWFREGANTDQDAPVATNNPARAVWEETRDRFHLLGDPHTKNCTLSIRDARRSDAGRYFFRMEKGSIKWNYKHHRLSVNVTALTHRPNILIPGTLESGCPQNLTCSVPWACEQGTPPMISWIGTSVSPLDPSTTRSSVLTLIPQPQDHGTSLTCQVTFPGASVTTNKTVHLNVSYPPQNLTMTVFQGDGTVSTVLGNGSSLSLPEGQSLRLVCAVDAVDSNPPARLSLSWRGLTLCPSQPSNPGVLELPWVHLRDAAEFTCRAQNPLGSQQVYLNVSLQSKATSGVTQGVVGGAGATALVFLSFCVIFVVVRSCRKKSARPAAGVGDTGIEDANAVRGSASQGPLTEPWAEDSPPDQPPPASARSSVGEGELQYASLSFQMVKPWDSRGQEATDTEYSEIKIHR
Chain of Chromo domain-containing protein 1 (Saccharomyces cerevisiae (strain ATCC 204508 / S288c) (Baker's yeast)) (P32657 whole entry, the tested form may be a part): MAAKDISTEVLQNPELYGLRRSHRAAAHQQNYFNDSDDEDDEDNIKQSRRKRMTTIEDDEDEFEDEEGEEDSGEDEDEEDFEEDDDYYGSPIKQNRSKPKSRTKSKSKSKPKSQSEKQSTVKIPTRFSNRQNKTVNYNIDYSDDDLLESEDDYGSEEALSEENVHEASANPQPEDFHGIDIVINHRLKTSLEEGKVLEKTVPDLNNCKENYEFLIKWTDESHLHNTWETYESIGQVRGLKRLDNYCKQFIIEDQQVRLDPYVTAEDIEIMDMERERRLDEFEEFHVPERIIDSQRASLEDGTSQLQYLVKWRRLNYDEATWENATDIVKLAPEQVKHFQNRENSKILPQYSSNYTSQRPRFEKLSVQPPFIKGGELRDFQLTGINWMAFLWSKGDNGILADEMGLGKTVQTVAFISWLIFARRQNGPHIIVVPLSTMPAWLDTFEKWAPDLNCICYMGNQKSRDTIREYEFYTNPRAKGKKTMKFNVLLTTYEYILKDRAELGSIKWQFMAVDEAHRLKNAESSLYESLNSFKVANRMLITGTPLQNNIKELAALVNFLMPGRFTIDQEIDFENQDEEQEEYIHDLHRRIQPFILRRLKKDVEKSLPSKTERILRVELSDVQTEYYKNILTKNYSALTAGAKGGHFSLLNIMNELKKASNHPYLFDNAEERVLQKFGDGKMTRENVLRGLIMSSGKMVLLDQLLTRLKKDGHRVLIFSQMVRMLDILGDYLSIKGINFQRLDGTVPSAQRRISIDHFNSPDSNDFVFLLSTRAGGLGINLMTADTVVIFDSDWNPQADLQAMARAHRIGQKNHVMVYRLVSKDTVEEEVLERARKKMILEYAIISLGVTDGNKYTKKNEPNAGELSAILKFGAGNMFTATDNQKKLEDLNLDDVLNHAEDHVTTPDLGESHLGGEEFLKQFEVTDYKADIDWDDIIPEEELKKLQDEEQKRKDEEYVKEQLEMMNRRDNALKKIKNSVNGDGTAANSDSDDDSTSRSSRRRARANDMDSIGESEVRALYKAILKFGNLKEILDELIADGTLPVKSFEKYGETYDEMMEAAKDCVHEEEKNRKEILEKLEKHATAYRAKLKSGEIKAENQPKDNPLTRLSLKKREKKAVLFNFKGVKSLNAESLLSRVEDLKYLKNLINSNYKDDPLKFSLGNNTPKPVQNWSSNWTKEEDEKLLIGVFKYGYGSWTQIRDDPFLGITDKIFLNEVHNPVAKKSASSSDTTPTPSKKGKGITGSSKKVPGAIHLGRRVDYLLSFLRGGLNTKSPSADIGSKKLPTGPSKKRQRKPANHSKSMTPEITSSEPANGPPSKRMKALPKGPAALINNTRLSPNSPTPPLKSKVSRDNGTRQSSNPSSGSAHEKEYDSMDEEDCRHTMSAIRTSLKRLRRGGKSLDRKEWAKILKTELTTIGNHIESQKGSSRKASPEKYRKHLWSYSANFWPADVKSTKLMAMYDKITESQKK

As for `CCn1ccnc1CN1CCN(CC(O)c2ccccc2)CC1` (stereo not given), the Percent Effect in experiment [1] was -1.54%; in experiment [2] it was 2.56%; in experiment [3], 2.88%; in the experiment on Trypanosoma cruzi, -4.79%; in experiment [4], 4.51%; in [5], 6.91%. The Percent Effect was 10.2% in the experiment filed under Homo sapiens, 1.44% in [6], 6.02% in [7] and -0.452% in experiment [8].
Turning to `O=C1CO[C@@H]2CN(Cc3cccs3)C[C@H]2N1CC1CC1`, the Percent Effect in experiment [1] was -6.35%; in experiment [2] it was 19.5%; in experiment [3] it was -2.08%; with Trypanosoma cruzi, 2.04%; in [4], 1.62%; in [5], 13.9%. The Percent Effect in the experiment listed under Homo sapiens is -6.77%; in experiment [6] it was 13.2%; in [7] it was 17.9%; in [8] it was -0.629%.
Take `COc1ccc(CC(=O)N2C[C@@H]3COC[C@]3(CN(C)C)C2)cc1`: the Percent Effect in experiment [1] was -3.95%; in experiment [2], -42.9%; in experiment [3], 3.29%; with Trypanosoma cruzi it was 3.8%; in experiment [4] it was -6.07%; in [5], 1.15%. In addition, the Percent Effect in the experiment filed under Homo sapiens was -12.9%; in experiment [6], -26.8%; in experiment [7], -43.6%; in experiment [8] it was 1.23%.
Take `CCC1c2ccsc2CCN1C(=O)NCc1cc[nH]n1` (stereo not given): the Percent Effect is -7.17% in experiment [1]; 7.69% in experiment [2]; -4.75% in [3]; -4.79% in the experiment with Trypanosoma cruzi; 0% in experiment [4]; 7.25% in [5]. Besides, the Percent Effect was 21.4% in the experiment filed under Homo sapiens, 2.39% in experiment [6], 6.02% in experiment [7] and -1.84% in experiment [8].
Turning to `Cc1nn(C)c(N(C)C)c1CNC(C)c1cccc(OC(C)C)c1` (stereo not given), the Percent Effect in experiment [1] was 2.06%; in [2], 5.2%; in experiment [3], 13.8%; in the experiment on Trypanosoma cruzi, -0.746%; in experiment [4] it was -7.58%; in experiment [5] it was 4.91%. For the same compound, the Percent Effect was 15.4% in the experiment listed under Homo sapiens, 3.92% in experiment [6], 18.8% in experiment [7] and -11.9% in experiment [8].
Turning to `COc1ccc(C(=O)NCCCn2ccnc2)c(OC)n1`, the Percent Effect in [1] was -2.17%; in experiment [2], 24.7%; in [3] it was 1.39%; in the experiment on Trypanosoma cruzi, 3.75%; in experiment [4], 0%; in experiment [5], 10.6%. The Percent Effect was 11.6% in the experiment listed under Homo sapiens, 6.76% in experiment [6], 22.5% in experiment [7] and -12.8% in experiment [8].
For `CC(C)(C)C(O)CN1CCN(C(=O)c2cccc3ncccc23)CC1` (stereo not given), the Percent Effect in experiment [1] was -3.23%; in experiment [2] it was 12.8%; in [3] it was -15.5%; in the experiment with Trypanosoma cruzi, -7.23%; in [4], -0.41%; in [5] it was 8.11%. The Percent Effect in the experiment listed under Homo sapiens is -0.457%; in experiment [6], 3.35%; in experiment [7], 10.8%; in [8], -6.72%.
Turning to `CCOCCN1CCCC(c2cc(C(N)=O)[nH]n2)C1` (stereo not given), the Percent Effect in [1] was -1.61%; in [2], 0%; in experiment [3], 5.24%; with Trypanosoma cruzi, -4.22%; in [4], 3.99%; in [5] it was 8.06%. The Percent Effect in the experiment listed under Homo sapiens is 13.9%; in experiment [6], 3.68%; in experiment [7], 7.69%; in experiment [8], -5.54%.
In the case of `Cc1ccc(CN2CCCn3c(nc(CN4CCCC4)cc3=O)C2)s1`, the Percent Effect was -4.72% in experiment [1]; 3.9% in experiment [2]; -1.12% in experiment [3]; -2.82% in the experiment on Trypanosoma cruzi; -2.02% in experiment [4]; 2.38% in experiment [5]. Further, the Percent Effect is -18.4% in the experiment filed under Homo sapiens, 0.526% in [6], 7.69% in experiment [7] and 3.51% in [8].
As for `COC(=O)N1C[C@H]2CC[C@@H]1CN(Cc1cscn1)C2`, the Percent Effect in [1] was -8.16%; in [2], 0%; in [3], 5.89%; in the experiment on Trypanosoma cruzi it was 7.66%; in experiment [4], -1.05%; in experiment [5], 9.93%. The Percent Effect was 28.6% in the experiment filed under Homo sapiens, 5.85% in experiment [6], 14.6% in experiment [7] and -2.59% in [8].
For the compound `Cc1cc(NC(=O)C(C)N2CCCN(c3nccs3)CC2)on1` (stereo not given), the Percent Effect in [1] is -5.38%; in experiment [2], 7.69%; in experiment [3], 6.57%; in the experiment with Trypanosoma cruzi, 1.03%; in experiment [4] it was 5.74%; in experiment [5], 7.08%. For the same compound, the Percent Effect in the experiment listed under Homo sapiens turned out to be 12.4%; in [6] it was 0.478%; in experiment [7] it was 8.43%; in experiment [8] it was 6.1%.
